Molecules are shown by their SMILES.

Assay [1] concerns the target Tyrosine-protein kinase Fyn (Homo sapiens) (UniProt P06241). Conditions: at 1 µM.
The target of assay [2] is Tyrosine-protein kinase HCK (Homo sapiens) (UniProt P08631). Conditions: at 0.1 µM.
For assay [3] the target is unchanged. Conditions: at 1 µM.
Assay [4] concerns the target Insulin-like growth factor 1 receptor (Homo sapiens) (UniProt P08069). To be noted: at 0.1 µM.
The target is the same in assay [5]. Conditions: at 1 µM.
Assay [6] addresses Insulin receptor (Homo sapiens) (UniProt P06213). Conditions: at 0.1 µM.
Assay [7] shares this target. Conditions: at 1 µM.
In assay [8] the target is Insulin receptor-related protein (Homo sapiens) (UniProt P14616). To be noted: at 0.1 µM.
Insulin receptor-related protein (Homo sapiens), sequence (P14616 27-742 limits assumed): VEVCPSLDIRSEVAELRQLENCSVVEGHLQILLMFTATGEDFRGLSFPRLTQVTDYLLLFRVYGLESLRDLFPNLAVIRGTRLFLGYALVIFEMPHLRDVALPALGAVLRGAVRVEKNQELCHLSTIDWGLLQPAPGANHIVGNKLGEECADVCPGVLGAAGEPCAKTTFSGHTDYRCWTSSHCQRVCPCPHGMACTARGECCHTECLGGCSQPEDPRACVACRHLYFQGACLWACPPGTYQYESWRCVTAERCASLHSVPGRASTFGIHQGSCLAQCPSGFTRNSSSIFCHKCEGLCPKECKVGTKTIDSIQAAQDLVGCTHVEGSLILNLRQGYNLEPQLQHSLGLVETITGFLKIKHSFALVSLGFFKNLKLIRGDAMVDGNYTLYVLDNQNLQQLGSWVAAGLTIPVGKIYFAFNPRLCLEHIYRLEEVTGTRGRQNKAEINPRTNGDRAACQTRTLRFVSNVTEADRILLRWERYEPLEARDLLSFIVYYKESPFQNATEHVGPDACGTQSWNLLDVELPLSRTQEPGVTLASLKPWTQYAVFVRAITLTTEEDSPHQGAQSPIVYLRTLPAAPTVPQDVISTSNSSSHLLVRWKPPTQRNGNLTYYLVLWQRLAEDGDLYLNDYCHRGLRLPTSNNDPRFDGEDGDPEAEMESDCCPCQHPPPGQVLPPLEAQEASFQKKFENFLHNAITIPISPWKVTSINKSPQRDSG
Insulin receptor-related protein (Homo sapiens), sequence (P14616 747-1297 limits assumed): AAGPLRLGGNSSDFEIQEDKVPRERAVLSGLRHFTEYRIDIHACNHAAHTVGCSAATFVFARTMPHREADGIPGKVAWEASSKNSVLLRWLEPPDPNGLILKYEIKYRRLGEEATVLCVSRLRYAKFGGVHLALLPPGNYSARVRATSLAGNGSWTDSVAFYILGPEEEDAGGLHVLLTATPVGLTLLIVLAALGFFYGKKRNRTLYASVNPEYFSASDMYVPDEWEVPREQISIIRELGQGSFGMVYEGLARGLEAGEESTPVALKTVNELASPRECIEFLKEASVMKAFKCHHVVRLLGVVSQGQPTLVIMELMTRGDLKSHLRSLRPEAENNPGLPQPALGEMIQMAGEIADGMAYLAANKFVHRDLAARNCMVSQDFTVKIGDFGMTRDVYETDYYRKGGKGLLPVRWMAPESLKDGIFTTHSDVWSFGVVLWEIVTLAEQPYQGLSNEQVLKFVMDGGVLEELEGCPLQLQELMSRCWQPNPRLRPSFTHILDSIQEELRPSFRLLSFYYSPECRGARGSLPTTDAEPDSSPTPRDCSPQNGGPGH
The target is the same in assay [9]. To be noted: at 1 µM.
Assay [10] deals with T1, Tyrosine-protein kinase ITK/TSK (Homo sapiens) (UniProt Q08881).
T1 sequence (whole entry): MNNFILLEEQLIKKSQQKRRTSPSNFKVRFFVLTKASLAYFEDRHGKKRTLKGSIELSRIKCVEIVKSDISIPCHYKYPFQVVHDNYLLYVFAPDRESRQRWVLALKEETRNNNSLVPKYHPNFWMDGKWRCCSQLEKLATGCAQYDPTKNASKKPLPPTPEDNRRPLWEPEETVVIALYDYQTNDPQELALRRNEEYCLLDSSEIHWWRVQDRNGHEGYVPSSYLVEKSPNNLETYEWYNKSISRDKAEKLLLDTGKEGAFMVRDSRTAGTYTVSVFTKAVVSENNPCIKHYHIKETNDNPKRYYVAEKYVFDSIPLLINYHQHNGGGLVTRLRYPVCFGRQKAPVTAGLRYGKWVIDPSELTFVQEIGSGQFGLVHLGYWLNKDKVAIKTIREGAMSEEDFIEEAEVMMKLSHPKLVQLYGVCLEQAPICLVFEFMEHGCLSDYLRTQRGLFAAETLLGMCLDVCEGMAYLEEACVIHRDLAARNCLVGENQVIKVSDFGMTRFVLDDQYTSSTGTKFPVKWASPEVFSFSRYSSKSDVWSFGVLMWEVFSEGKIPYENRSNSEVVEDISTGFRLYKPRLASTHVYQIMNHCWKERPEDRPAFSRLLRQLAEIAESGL
To be noted: at 0.1 µM.

Assay [11] concerns the target T1, Tyrosine-protein kinase ITK/TSK (Homo sapiens). To be noted: at 1 µM.
Assay [12] has as its target Tyrosine-protein kinase JAK1 (Homo sapiens) (UniProt P23458). Conditions: at 0.1 µM.
Assay [13] shares this target. To be noted: at 1 µM.
The target of assay [14] is Tyrosine-protein kinase JAK2 (Homo sapiens) (UniProt O60674). Conditions: at 0.1 µM.
The target is the same in assay [15]. Conditions: at 1 µM.
The target of assay [16] is T2, Tyrosine-protein kinase JAK3 (Homo sapiens) (UniProt P52333).
T2 sequence (whole entry): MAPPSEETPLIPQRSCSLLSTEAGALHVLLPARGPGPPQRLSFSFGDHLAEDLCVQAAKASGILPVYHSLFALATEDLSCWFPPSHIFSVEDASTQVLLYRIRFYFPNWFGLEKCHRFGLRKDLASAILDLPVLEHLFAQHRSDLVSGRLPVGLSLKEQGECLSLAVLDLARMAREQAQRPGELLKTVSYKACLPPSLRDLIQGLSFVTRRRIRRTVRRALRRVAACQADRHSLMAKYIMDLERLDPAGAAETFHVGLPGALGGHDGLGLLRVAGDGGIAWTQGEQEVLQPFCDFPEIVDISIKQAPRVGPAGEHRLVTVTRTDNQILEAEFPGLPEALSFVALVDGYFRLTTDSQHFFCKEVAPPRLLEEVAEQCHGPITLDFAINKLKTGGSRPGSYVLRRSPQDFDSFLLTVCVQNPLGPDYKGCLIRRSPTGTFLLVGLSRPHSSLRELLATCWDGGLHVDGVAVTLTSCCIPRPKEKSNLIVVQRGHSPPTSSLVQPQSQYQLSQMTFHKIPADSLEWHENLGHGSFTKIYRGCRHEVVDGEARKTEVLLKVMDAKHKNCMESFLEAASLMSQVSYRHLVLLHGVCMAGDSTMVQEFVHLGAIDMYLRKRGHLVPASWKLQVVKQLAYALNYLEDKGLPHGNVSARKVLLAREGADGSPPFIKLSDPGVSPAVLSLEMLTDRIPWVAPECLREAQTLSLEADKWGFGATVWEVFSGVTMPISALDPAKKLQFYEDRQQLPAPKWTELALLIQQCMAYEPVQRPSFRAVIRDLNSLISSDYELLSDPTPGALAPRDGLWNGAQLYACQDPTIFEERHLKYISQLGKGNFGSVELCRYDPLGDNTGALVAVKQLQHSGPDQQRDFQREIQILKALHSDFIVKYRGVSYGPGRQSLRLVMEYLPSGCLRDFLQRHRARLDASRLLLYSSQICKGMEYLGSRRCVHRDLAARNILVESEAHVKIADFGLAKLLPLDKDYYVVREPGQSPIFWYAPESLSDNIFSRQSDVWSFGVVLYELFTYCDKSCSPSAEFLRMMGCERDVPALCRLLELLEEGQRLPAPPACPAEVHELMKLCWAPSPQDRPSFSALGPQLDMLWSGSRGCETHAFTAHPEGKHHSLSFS
Conditions: at 0.1 µM.

For assay [17], the target named is T2, Tyrosine-protein kinase JAK3 (Homo sapiens). To be noted: at 1 µM.
Assay [18] concerns the target Vascular endothelial growth factor receptor 2 (Homo sapiens) (UniProt P35968). To be noted: at 0.1 µM.
For assay [19] the target is unchanged. Conditions: at 1 µM.
Assay [20] has as its target Mast/stem cell growth factor receptor Kit (Homo sapiens) (UniProt P10721). To be noted: at 0.1 µM.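 Note: values are mean inhibition of KIT, from the GSK PKIS dataset.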

Vascular endothelial growth factor receptor 2 (Homo sapiens), sequence (P35968 whole entry): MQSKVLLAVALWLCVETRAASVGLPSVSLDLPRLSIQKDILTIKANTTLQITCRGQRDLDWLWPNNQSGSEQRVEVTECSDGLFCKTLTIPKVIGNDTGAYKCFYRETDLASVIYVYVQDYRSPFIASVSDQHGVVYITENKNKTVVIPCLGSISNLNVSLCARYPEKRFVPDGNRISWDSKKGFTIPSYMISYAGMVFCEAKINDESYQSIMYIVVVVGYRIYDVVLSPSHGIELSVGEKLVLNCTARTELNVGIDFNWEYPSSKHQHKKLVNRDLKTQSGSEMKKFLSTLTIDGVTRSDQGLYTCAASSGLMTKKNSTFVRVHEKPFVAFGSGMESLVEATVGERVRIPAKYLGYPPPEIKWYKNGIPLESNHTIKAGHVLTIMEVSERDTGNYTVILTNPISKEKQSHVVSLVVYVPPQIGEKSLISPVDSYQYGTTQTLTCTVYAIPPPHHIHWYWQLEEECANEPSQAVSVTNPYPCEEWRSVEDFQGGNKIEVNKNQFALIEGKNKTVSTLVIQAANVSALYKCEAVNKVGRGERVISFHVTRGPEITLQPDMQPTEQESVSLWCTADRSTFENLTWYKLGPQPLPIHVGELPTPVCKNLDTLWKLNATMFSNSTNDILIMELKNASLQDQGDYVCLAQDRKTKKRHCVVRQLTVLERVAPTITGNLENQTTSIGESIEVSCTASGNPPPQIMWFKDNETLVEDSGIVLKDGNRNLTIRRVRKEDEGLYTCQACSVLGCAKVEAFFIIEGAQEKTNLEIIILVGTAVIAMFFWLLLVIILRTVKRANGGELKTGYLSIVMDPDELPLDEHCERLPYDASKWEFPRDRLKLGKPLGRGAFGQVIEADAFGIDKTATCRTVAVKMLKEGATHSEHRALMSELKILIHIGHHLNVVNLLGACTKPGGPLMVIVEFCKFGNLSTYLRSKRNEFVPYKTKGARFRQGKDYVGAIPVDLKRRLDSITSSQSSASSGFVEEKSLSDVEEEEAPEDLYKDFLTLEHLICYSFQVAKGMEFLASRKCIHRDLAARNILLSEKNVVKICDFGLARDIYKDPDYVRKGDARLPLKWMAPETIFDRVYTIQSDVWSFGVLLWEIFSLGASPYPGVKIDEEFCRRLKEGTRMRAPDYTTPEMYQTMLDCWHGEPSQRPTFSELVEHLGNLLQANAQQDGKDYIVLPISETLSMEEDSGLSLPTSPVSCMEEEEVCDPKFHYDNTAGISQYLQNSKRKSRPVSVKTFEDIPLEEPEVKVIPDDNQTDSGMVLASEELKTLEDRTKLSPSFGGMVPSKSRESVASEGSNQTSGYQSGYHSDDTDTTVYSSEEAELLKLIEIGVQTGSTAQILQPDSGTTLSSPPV
Insulin receptor (Homo sapiens), sequence (P06213 28-758 limits assumed): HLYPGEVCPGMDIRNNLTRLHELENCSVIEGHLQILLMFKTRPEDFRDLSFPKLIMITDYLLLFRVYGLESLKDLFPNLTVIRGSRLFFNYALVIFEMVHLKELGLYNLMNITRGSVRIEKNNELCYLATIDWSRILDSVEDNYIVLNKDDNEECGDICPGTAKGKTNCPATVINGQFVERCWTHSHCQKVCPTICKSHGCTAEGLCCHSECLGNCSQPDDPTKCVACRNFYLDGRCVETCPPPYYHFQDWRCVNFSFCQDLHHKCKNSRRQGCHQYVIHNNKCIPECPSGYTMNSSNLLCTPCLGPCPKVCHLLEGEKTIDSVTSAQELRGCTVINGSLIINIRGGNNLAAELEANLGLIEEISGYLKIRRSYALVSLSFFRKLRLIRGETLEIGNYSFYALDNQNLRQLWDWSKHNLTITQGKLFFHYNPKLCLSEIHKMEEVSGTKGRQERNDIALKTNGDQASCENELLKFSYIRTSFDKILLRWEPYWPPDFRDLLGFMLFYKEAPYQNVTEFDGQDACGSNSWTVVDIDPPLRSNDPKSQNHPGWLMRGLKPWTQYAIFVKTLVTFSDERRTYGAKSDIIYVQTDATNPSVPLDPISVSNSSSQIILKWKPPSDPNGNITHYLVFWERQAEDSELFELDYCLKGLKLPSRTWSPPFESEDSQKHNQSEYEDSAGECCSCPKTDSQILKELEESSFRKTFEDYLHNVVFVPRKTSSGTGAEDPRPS
Insulin receptor (Homo sapiens), sequence (P06213 763-1382 limits assumed): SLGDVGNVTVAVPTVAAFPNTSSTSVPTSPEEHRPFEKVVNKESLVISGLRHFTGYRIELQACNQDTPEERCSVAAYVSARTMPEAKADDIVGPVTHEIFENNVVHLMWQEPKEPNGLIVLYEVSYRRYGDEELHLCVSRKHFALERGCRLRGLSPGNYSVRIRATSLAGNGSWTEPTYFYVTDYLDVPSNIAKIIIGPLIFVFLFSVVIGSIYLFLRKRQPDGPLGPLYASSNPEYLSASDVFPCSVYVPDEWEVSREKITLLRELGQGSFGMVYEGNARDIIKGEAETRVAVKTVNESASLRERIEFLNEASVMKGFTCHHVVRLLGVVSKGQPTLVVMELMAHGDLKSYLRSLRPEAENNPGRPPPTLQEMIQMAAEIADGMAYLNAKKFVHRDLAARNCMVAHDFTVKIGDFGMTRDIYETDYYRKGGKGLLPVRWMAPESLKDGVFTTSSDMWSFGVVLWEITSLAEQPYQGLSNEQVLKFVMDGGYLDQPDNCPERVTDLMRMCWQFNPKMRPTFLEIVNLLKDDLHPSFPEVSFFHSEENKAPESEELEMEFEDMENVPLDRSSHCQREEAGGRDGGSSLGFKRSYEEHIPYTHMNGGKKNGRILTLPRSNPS
Mast/stem cell growth factor receptor Kit (Homo sapiens), sequence (P10721 whole entry): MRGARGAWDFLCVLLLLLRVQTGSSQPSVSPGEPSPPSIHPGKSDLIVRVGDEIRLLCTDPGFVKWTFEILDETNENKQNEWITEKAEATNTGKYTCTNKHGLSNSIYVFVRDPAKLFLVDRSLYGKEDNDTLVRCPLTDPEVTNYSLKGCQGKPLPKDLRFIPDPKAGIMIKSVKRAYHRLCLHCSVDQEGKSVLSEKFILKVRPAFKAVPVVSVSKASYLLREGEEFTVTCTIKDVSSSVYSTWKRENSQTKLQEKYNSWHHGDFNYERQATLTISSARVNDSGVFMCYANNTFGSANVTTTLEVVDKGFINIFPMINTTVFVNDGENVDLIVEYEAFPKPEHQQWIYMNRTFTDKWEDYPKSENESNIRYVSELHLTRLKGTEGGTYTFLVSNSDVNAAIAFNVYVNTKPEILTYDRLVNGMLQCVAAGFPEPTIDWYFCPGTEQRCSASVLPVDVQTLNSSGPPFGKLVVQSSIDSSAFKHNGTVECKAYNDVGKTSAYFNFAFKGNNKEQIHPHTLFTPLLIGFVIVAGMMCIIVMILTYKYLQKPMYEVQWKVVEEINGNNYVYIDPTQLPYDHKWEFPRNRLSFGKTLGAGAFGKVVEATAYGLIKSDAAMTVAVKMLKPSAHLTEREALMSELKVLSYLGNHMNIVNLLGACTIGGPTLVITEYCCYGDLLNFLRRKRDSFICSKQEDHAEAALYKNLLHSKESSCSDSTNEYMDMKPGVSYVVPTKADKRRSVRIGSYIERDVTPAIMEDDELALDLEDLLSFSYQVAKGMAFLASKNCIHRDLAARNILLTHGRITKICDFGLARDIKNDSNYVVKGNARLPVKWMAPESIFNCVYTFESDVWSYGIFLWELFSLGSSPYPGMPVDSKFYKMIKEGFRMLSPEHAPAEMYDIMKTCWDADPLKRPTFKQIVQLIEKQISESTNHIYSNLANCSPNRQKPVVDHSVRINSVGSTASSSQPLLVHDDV

What is called inhibition is the relative decrease from the control value, in per cent. `CC(C)COC(=O)c1ccc2c(c1)/C(=C/Nc1ccc(S(N)(=O)=O)cc1)C(=O)N2`: the inhibition in [1] was 71.6%; in assay [2], 4.68%; in assay [3] it was 38.5%; in [4], 0.52%; in assay [5], 1.72%; in assay [6], 2.06%. Further, the inhibition was 2.17% in assay [7]; -3.52% in assay [8]; 0.22% in assay [9]; 0.34% in [10]; 5.29% in [11]; 0.07% in [12]. In addition, the inhibition in assay [13] is 12.7%; in assay [14], -0.31%; in assay [15], 12.3%; in assay [16] it was 2.41%; in assay [17], 45.5%; in [18] it was 40.4%. In addition, the results for the inhibition in assay [19] and in assay [20] were 71.5% and -0.74%, respectively.
Regarding `c1cc(-c2cnn3nc(N4CCOCC4)ccc23)nc(NC2CC2)n1`, the inhibition worked out at 4.87% in [1]; 7.14% in [2]; 11.7% in assay [3]; 4.81% in assay [4]; 5% in assay [5]; 4.73% in assay [6]. Moreover, the inhibition in [7] amounted to 8.56%; in assay [8], 2.65%; in assay [9], 1.15%; in assay [10], 1.06%; in [11] it was 3.22%; in [12], 0.54%. Further, the inhibition in [13] is -6.96%; in assay [14] it was 2.21%; in assay [15] it was 1.85%; in assay [16], -1.14%; in assay [17] it was -0.05%; in assay [18] it was 12.9%. Besides, the results for the inhibition in [19] and in assay [20] were 48% and 6.83%, respectively.
In the case of `CCn1c(-c2nonc2N)nc2ccccc21`, the inhibition in assay [1] was found to be 0.78%; in [2], 5.97%; in assay [3], 8.93%; in assay [4], 4.98%; in assay [5] it was 6.36%; in [6] it was 2.87%. In addition, the inhibition in [7] was found to be 1.78%; in assay [8] it was 3.31%; in assay [9] it was 2.08%; in [10], 1.11%; in assay [11] it was 0.89%; in assay [12] it was 5.98%. In addition, the inhibition was -0.06% in assay [13]; 1.96% in assay [14]; 1.39% in [15]; -0.66% in assay [16]; 1.16% in assay [17]; 3.69% in [18]. The values for the inhibition in assay [19] and in assay [20] were 4.29% and 3.84%, respectively.
Regarding `N#Cc1c(NC(=O)CN2CCOCC2)sc2c1CCCC2`, the inhibition in [1] came to 8.48%; in [2] it was 2.96%; in assay [3], 8.43%; in assay [4] it was 4.81%; in [5] it was 5.33%; in assay [6], 13.2%. Moreover, the inhibition was determined as 8.64% in assay [7]; 3.54% in [8]; 3.5% in assay [9]; 1.1% in [10]; 3.52% in assay [11]; 2.38% in [12]. Also, the inhibition in assay [13] is 9.38%; in assay [14] it was 2.3%; in assay [15] it was 3.35%; in [16], -0.09%; in assay [17] it was 1.28%; in [18] it was 4.13%. Besides, the inhibition in assay [19] came to 6.56%; in assay [20], 6.21%.
On to `O=C(O[C@H]1CN[C@H](C#Cc2cc3ncnc(Nc4ccc(Cc5ccccc5)cc4)c3s2)C1)N1CCOCC1`, for which the inhibition in assay [1] is 5.81%; in [2], 1.46%; in assay [3], 6.92%; in assay [4] it was -3.02%; in [5], -1.17%; in assay [6] it was -0.74%. The inhibition in assay [7] was -2.74%; in assay [8], 0.8%; in assay [9], 1.05%; in [10] it was -0.73%; in assay [11], 0.7%; in [12], 0.98%. For the same molecule, the inhibition is 1.8% in assay [13]; -0.09% in assay [14]; -0.66% in assay [15]; -2.28% in assay [16]; -1.16% in assay [17]; -0.84% in assay [18]. Besides, the inhibition came to 5.75% in [19] and 2.78% in assay [20].
Take `CCc1nn2ncccc2c1-c1ccnc(NC2CC2)n1`: the inhibition stood at 5.07% in assay [1]; 5.27% in [2]; 5.74% in assay [3]; 1.94% in assay [4]; 2% in assay [5]; 2.33% in assay [6]. Further, the inhibition came out at 4.74% in assay [7]; 2.32% in assay [8]; 1.77% in [9]; 1.28% in [10]; 1.59% in assay [11]; 1.35% in assay [12]. Besides, the inhibition in [13] was 0.58%; in assay [14] it was 0.9%; in assay [15] it was 1.59%; in assay [16] it was -2.87%; in [17] it was -0.27%; in assay [18] it was 3.91%. The inhibition in [19] turned out to be 5.8%; in assay [20] it was 3.6%.
With `Cc1cccc2c1NC(=O)/C2=N\Nc1ccc(S(N)(=O)=O)cc1`, the inhibition in assay [1] turned out to be 1.92%; in [2], 4.11%; in assay [3] it was 6.57%; in [4], 1.39%; in [5] it was 2.37%; in [6] it was 2.44%. The inhibition in assay [7] was determined as 2.27%; in assay [8], 6.42%; in [9], 0.05%; in assay [10], 1.75%; in assay [11], 2.45%; in [12], 3.68%. Also, the inhibition came out at 0.61% in assay [13]; 2.04% in assay [14]; 4% in assay [15]; 0% in assay [16]; 4.14% in assay [17]; 1.56% in assay [18]. The inhibition in assay [19] was determined as 1.84%; in assay [20], 8.83%.

For the origin of these results see ChEMBL document CHEMBL1961873, “Compounds: GSK PKIS; Assays: Nanosyn kinase panel” (2012).
